# Data from the supplement of paper PMC6897291.
# Key:
# U-2932 [1] = experiment: growth inhibition by drug alone (1 - RLU/untreated control) (fraction); higher = stronger inhibition; settings: 177Lu-lilotomab satetraxetan 0 ug/ml
# Procedure, shortened: (§1)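 A radiolabelled anti-CD37 antibody conjugate (~600 MBq/mg) was applied for 18 h at 0.5 µg/ml to RIVA and 1 µg/ml to U-2932 cells, with untreated cells run alongside. All cells were washed and seeded at 3,000 cells/well onto library-printed plates at 10/100 nM (RIVA) or 10/1,000 nM (U-2932). Growth inhibition was based on RealTime-Glo luminescence compared with untreated no-drug wells. Daily reads began on day 3 after 1 h at 37°C, with each value being 1 − RLU/mean of the 48 such wells on that plate.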
# RIVA [2] = experiment: as above; settings: 177Lu-lilotomab satetraxetan 0 ug/ml
# Procedure, shortened: as §1
# U-2932 [3] = experiment: growth inhibition by drug plus 177Lu-lilotomab satetraxetan (1 - RLU/untreated control) (fraction); higher = stronger inhibition; settings: 177Lu-lilotomab satetraxetan 1 ug/ml
# Procedure, shortened: as §1
# RIVA [4] = experiment: as above; settings: 177Lu-lilotomab satetraxetan 0.5 ug/ml
# Procedure, shortened: as §1
SMILES,"growth inhibition by drug alone (U-2932 [1]; 10 nM, time (day): 3)","growth inhibition by drug alone (U-2932 [1]; 10 nM, time (day): 4)","growth inhibition by drug alone (U-2932 [1]; 10 nM, time (day): 5)","growth inhibition by drug alone (U-2932 [1]; 10 nM, time (day): 6)","growth inhibition by drug alone (U-2932 [1]; 1000 nM, time (day): 3)","growth inhibition by drug alone (U-2932 [1]; 1000 nM, time (day): 4)","growth inhibition by drug alone (U-2932 [1]; 1000 nM, time (day): 5)","growth inhibition by drug alone (U-2932 [1]; 1000 nM, time (day): 6)","growth inhibition by drug alone (RIVA [2]; 10 nM, time (day): 3)","growth inhibition by drug alone (RIVA [2]; 10 nM, time (day): 4)","growth inhibition by drug alone (RIVA [2]; 10 nM, time (day): 5)","growth inhibition by drug alone (RIVA [2]; 10 nM, time (day): 6)","growth inhibition by drug alone (RIVA [2]; 100 nM, time (day): 3)","growth inhibition by drug alone (RIVA [2]; 100 nM, time (day): 4)","growth inhibition by drug alone (RIVA [2]; 100 nM, time (day): 5)","growth inhibition by drug alone (RIVA [2]; 100 nM, time (day): 6)","growth inhibition by drug plus 177Lu-lilotomab satetraxetan (U-2932 [3]; 10 nM, time (day): 3)","growth inhibition by drug plus 177Lu-lilotomab satetraxetan (U-2932 [3]; 10 nM, time (day): 4)","growth inhibition by drug plus 177Lu-lilotomab satetraxetan (U-2932 [3]; 10 nM, time (day): 5)","growth inhibition by drug plus 177Lu-lilotomab satetraxetan (U-2932 [3]; 10 nM, time (day): 6)","growth inhibition by drug plus 177Lu-lilotomab satetraxetan (U-2932 [3]; 1000 nM, time (day): 3)","growth inhibition by drug plus 177Lu-lilotomab satetraxetan (U-2932 [3]; 1000 nM, time (day): 4)","growth inhibition by drug plus 177Lu-lilotomab satetraxetan (U-2932 [3]; 1000 nM, time (day): 5)","growth inhibition by drug plus 177Lu-lilotomab satetraxetan (U-2932 [3]; 1000 nM, time (day): 6)","growth inhibition by drug plus 177Lu-lilotomab satetraxetan (RIVA [4]; 10 nM, time (day): 3)","growth inhibition by drug plus 177Lu-lilotomab satetraxetan (RIVA [4]; 10 nM, time (day): 4)","growth inhibition by drug plus 177Lu-lilotomab satetraxetan (RIVA [4]; 10 nM, time (day): 5)","growth inhibition by drug plus 177Lu-lilotomab satetraxetan (RIVA [4]; 10 nM, time (day): 6)","growth inhibition by drug plus 177Lu-lilotomab satetraxetan (RIVA [4]; 100 nM, time (day): 3)","growth inhibition by drug plus 177Lu-lilotomab satetraxetan (RIVA [4]; 100 nM, time (day): 4)","growth inhibition by drug plus 177Lu-lilotomab satetraxetan (RIVA [4]; 100 nM, time (day): 5)","growth inhibition by drug plus 177Lu-lilotomab satetraxetan (RIVA [4]; 100 nM, time (day): 6)"
CN1CCN(c2ccc3nc(-c4c(N)c5c(F)cccc5[nH]c4=O)[nH]c3c2)CC1 [Dovitinib (TKI-258)],0.12,0.0504,-0.004,-0.0165,0.0669,-0.0112,-0.0673,-0.128,0.0921,0.0422,-0.0205,-0.168,-0.156,-0.0867,-0.188,-0.316,0.0639,0.0792,0.118,0.243,0.0496,0.031,0.0265,0.126,–,–,–,–,–,–,–,–
Cc1ccnc(NS(=O)(=O)c2ccc(NC(=O)Nc3ccc(S(=O)(=O)Nc4nccc(C)n4)cc3)cc2)n1,0.175,0.112,-0.00245,-0.0763,0.114,0.089,-0.0667,-0.0262,0.0129,0.0204,-0.0366,-0.304,-0.284,-0.137,-0.166,-0.281,0.0395,0.0885,0.162,0.182,0.099,0.13,0.195,0.303,–,–,–,–,–,–,–,–
CO[C@H]1C[C@@H]2CC[C@@H](C)[C@@](O)(O2)C(=O)C(=O)N2CCCC[C@H]2C(=O)O[C@H]([C@H](C)C[C@@H]2CC[C@@H](OCCO)[C@H](OC)C2)CC(=O)[C@H](C)/C=C(\C)[C@@H](O)[C@@H](OC)C(=O)[C@H](C)C[C@H](C)/C=C/C=C/C=C/1C [Everolimus (RAD001)],0.744,0.686,0.591,0.52,0.743,0.728,0.667,0.605,0.776,0.768,0.744,0.653,0.811,0.826,0.827,0.801,0.69,0.625,0.558,0.538,0.719,0.729,0.706,0.702,0.821,0.838,0.833,0.788,0.833,0.865,0.876,0.873
COc1cc(Nc2ncc3c(n2)-c2ccc(Cl)cc2C(c2c(F)cccc2OC)=NC3)ccc1C(=O)O [MLN8237 (Alisertib)],0.00882,-0.00518,-0.0513,-0.269,0.101,0.128,0.153,0.291,-0.00668,-0.0776,-0.136,-0.266,0.624,0.553,0.569,0.599,0.0071,0.0562,0.0508,0.126,0.21,0.278,0.316,0.459,0.398,0.551,0.559,0.572,0.754,0.81,0.845,0.873
CN(C)c1ccccc1CN1CCCN(Cc2ccccc2N(C)C)C1c1ccncc1,0.0601,0.0484,-0.0775,-0.0436,-0.0515,0.0164,-0.0723,-0.322,-0.0275,-0.0402,-0.0946,-0.333,-0.107,-0.0882,-0.101,-0.219,-0.0506,-0.00857,0.0315,0.0251,-0.133,-0.00158,-0.031,-0.0122,0.403,0.514,0.537,0.54,0.416,0.506,0.504,0.487
O=C(CCc1ccc(O)cc1)c1c(O)cc(O)cc1O [Phloretin (Dihydronaringenin)],0.0643,0.0536,-0.0351,-0.0447,-0.0185,0.0218,-0.0851,-0.198,-0.0549,-0.06,-0.168,-0.56,-0.0989,-0.0769,-0.0878,-0.189,0.0204,0.0299,0.064,0.0928,-0.0932,0.0213,-0.0168,0.0656,–,–,–,–,–,–,–,–
Nc1cccc2c1C(=O)N(C1CCC(=O)NC1=O)C2=O (stereo unspecified) [Pomalidomide],0.00761,0.0144,-0.0587,-0.183,0.0958,0.25,0.271,0.309,-0.0396,-0.0278,-0.0766,-0.254,-0.0764,-0.115,-0.132,-0.196,0.0211,0.034,0.0448,0.147,0.233,0.391,0.414,0.472,–,–,–,–,–,–,–,–
CN1CCN(c2cccc(Nc3nc4c(-c5ccc(S(C)(=O)=O)cc5)cccn4n3)c2)CC1,0.0344,0.0428,0.0368,0.113,0.028,0.0442,0.0461,0.102,-0.0335,-0.0683,-0.203,-0.505,-0.0314,-0.0426,-0.0675,-0.155,0.0292,0.0656,0.062,0.17,-0.0239,0.0604,0.101,0.21,–,–,–,–,–,–,–,–
